Our source for the outcome and AC50 values is PubChem BioAssay (EPA / NIEHS).

Active and inactive are the calls of the source. The calls were made as follows: active = hit-call score of the fitted dose curve at least 0.9, where 1 is the maximum; inactive = score below 0.9.

Read-out in the assay: Cyclin D2 (CCND2), CCND2 (gene 894)
As to the kind of experiment: LTEA_HepaRG_CCND2: Life Technologies and Expression Analysis (LTEA) Assay for Cyclin D2 (CCND2) using HepaRG (AID 2283449).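 Also: CCND2 transcript measured by TaqMan qRT-PCR and normalised to three housekeeping genes.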 The following applies: mRNA level, 48 h; actives raise or lower the signal. Here is the method:
LTEA_HepaRG is a cell based, multiplexed-readout assay that uses HepaRG, a human liver cell line, with measurements taken at 48 hours after chemical dosing on a 96-well plate.LTEA_HepaRG_CCND2 is one of 102 assay component(s) measured in the LTEA HepaRG cell culture assay. It is a marker of Cell proliferation, survival, death.Data from the assay component LTEA_HepaRG_CCND2 was analyzed into 1 endpoint. This assay endpoint, LTEA_HepaRG_CCND2, was analyzed with bidirectional fitting relative to DMSO as the negative control and baseline of activity. Using a type of inducible reporter, measures of mRNA induction for gain or loss-of-signal activity can be used to understand regulation of transcription factor activity. To generalize the intended target to other relatable targets, this assay endpoint is annotated to the cell cycle intended target family, where the subfamily is Cell proliferation, survival, death.
A total of 1060 chemcials from the ToxCast library were tested in eight-point concentration-response experiments. Cell culture and cytotoxicity assays were conducted at Thermo Fisher Scientific's Custom Services facility (Madison, WI). A single lot of human HepaRG cells (Thermo Fisher Scientific, Frederick, MD) was used for the cell culture experiments. 96-well format collagen type I coated plates of human HepaRG cells were prepared using established methods. Briefly, cryopreserved HepaRG cells were thawed, plated at a density of approximately 100,000 cells/well in HepaRG Thaw, Plate, and General Purpose media (HPRG770, Thermo Fisher Scientific), and incubated for 48 hours. 0.5% DMSO was selected as vehicle control to balance the requisite need of DMSO in HepaRG cultures to maintain differentiation (for example, baseline metabolism, proportions of hepatocytes vs. cholangiocytes), while enabling further hepatic receptor pathway activation (for example, PXR and CAR) in response to chemical exposure. 48 hours after plating, the culture medium was replaced with HepaRG Serum-Free Incudtion Media. Cells were exposed to each test chemical in duplicate and maintained in CO2 incubators for another 48 hours. Chemical plates were thawed to room temperature and 200x concentrations of treatment groups were prepared. 8-point conentration-reponse curves were made with the highest exposure at 100 uM, followed by half-log dilutions, all in 0.5% DMSO. Each test plate contained variouse controls, induction positive controls (1mM phenobarbital), cytotoxicity positive controls ([…] aflatoxin B1), vehicle controls (0.5% DMSO), and total lysis controls (0.5% DMSO). Cell morphology images were taken using an Essen IncuCyte FLR automated microscope, with six 96-well plates imaged in about 24 minutes. Images were captured and exported and JPEG files. Spent culture media was transfered to black-well plates for the LDH assay, and remaining media was sorted at -80 C for later use. Cells were treated with RLT buffer and frozen until shipped for gene expression analysis. Total RNA was isolated from the cell suspension in 75 uL of Buffer RLT (Qiagen, Germantown, MD 20874) by Quintiles/Expression Analysis (Durham, NC) using a custom isolation procedure. Total RNA from each plate well was transferred to a preamplification plate. Fluidigm's 96.96 Dynamic ArrayTM (Fluidigm, Amsterdam, the Netherlands) technology was used for gene expression analyses by quantitative reverse transcription polymerase chain reaction (qRT-PCR, performed by Quintiles/Expression Analysis, Durham, NC)89. Standard TaqManTM Assays (Applied Biosystems/ThermoFisher Scientific, Foster City, CA) were used to assess the expression of 93 genes selected based on their selectivity and sensitivity to important hepatic receptors known to be modulated by environmental chemicals; importance in human hepatocyte functionality; and hepatotoxicity. […]
For the compound `CSC1=N[C@@](C)(c2ccccc2)C(=O)N1Nc1ccccc1`, the result was inactive.

Consider `CCOC(=O)CC(SP(=O)(OC)OC)C(=O)OCC` (stereo not given), for which the compound was classed as inactive.

Regarding `Nc1c(Cl)cc([N+](=O)[O-])cc1Cl`, the compound was called inactive.

With `CCCCSP(=O)(SCCCC)SCCCC`, the call was inactive.

Consider `COP(=O)(OC)SCn1c(=O)oc2cc(Cl)cnc21`, for which the compound was classed as inactive.

Turning to `N#CSCSC#N`, the result was inactive.

For the compound `C[Si](Cn1cncn1)(c1ccc(F)cc1)c1ccc(F)cc1`, the compound was called inactive.

In the case of `CC(COc1ccc(Oc2ccccc2)cc1)Oc1ccccn1` (stereo not given), the outcome was inactive.

As for `CC(C)N(C(=O)SCC(Cl)=C(Cl)Cl)C(C)C`, the compound was classed as inactive.

Turning to `CNC(=O)ON=C(SC)C(=O)N(C)C`, the compound was called inactive.

Turning to `CCCOCC(=Nc1ccc(Cl)cc1C(F)(F)F)n1ccnc1`, the result was inactive.

As to `CCOP(=S)(OCC)Oc1ccc2c(C)c(Cl)c(=O)oc2c1`, the compound was classed as inactive.

Consider `CC(=NC#N)N(C)Cc1ccc(Cl)nc1`, for which the call was inactive.

Regarding `CCCSP(=O)(OCC)SCCC`, the result was inactive.

As to `COP(=O)(OC)OC(Br)C(Cl)(Cl)Br` (stereo not given), the result was inactive.

As for `CSc1nc(NC(C)C)nc(NC(C)C)n1`, the compound was classed as inactive.

As for `CSc1nnc(C(C)(C)C)c(=O)n1N`, the call was inactive.

As to `Cc1ccn2nc(S(=O)(=O)Nc3c(F)cccc3F)nc2n1`, the outcome was inactive.

Turning to `CCOP(=S)(OCC)Oc1ccc([N+](=O)[O-])cc1`, the outcome was inactive.

In the case of `Nc1nc(N)nc(NC2CC2)n1`, the call was inactive.

Turning to `COc1cccc(C(=O)NN(C(=O)c2cc(C)cc(C)c2)C(C)(C)C)c1C`, the compound was classed as inactive.

Regarding `CC1=NNC(=O)N(/N=C/c2cccnc2)C1`, the compound was called inactive.

Consider `CNC(=O)ON=C(C)SC`, for which the result was inactive.

Take `CON=C(C(=O)OC)c1ccccc1CON=C(C)c1cccc(C(F)(F)F)c1`: the compound was classed as inactive.

For the compound `C#CC(C)(C)NC(=O)c1cc(Cl)cc(Cl)c1`, the compound was classed as inactive.

Regarding `CCCCOC(=O)[C@@H](C)Oc1ccc(Oc2ccc(C#N)cc2F)cc1`, the outcome was inactive.

Regarding `S=C1NCCN1`, the call was inactive.

As for `CCC(CC)Nc1c([N+](=O)[O-])cc(C)c(C)c1[N+](=O)[O-]`, the call was inactive.

`CC(C1CC1)C(O)(Cn1cncn1)c1ccc(Cl)cc1` (stereo not given): the outcome was inactive.

Regarding `CCCOc1nn(C(=O)NS(=O)(=O)c2ccccc2C(=O)OC)c(=O)n1C`, the half-maximal activity concentration (AC50) is 67.7 µM (active).

On to `CCCCN(CC)c1c([N+](=O)[O-])cc(C(F)(F)F)cc1[N+](=O)[O-]`, for which the compound was classed as inactive.

Consider `CCNc1nc(Cl)nc(NC(C)(C)C#N)n1`, for which the compound was called inactive.

For the compound `COc1ccc(C(=CC(=O)N2CCOCC2)c2ccc(Cl)cc2)cc1OC`, the call was inactive.

Regarding `O=c1ccc(=O)[nH][nH]1`, the result was inactive.

As to `CCc1cccc(C)c1N(C(=O)CCl)C(C)COC` (stereo not given), the outcome was inactive.

Consider `CC[C@H](C)[C@H]1O[C@]2(C=C[C@@H]1C)C[C@@H]1C[C@@H](C/C=C(\C)[C@@H](O[C@H]3C[C@H](OC)[C@@H](O[C@H]4C[C@H](OC)[C@@H](NC)[C@H](C)O4)[C@H](C)O3)[C@@H](C)/C=C/C=C3\CO[C@@H]4[C@H](O)C(C)=C[C@@H](C(=O)O1)[C@]34O)O2`, for which the outcome was inactive.

On to `CCc1cnc(C2=NC(C)(C(C)C)C(=O)N2)c(C(=O)O)c1` (stereo not given), for which the compound was classed as inactive.

For `C#CCC1=C(C)C(OC(=O)C2C(C=C(C)C)C2(C)C)CC1=O` (stereo not given), the compound was called inactive.

Turning to `CC(C)[C@H](C(=O)O[C@H](C#N)c1cccc(Oc2ccccc2)c1)c1ccc(Cl)cc1`, the compound was called inactive.

On to `CN(C)NC(=O)CCC(=O)O`, for which the compound was called inactive.

What is called AC50 is the midpoint of the concentration-response curve, whichever way the signal moves.
